Screen size: about 5,500 compounds; about 2,000 (36%) were called active. Roughly 18% stayed inconclusive and do not appear here. Rule as the data show it: active = normalized growth mostly below about 0.91 (no sharp cut-off); inconclusive = no clear call, values can overlap the other calls; inactive = mostly above about 0.92. This is one part of the list.
Assay: chemical genetic growth profiling, strain panel (AID 1159580);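 also: tested at 20 µM; growth read once vehicle control cultures reached saturation at 30 °C; 1 = growth at the plate median or of vehicle wells; lower values mean less growth of the strain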
Conditions: growth OD

Measured: normalized growth

Nc1ccc(C(=O)NCC(=O)O)cc1
inactive: S. cerevisiae deletion strains, locus YKL009W, strain mrt4, active compounds read low 1.02 | S. cerevisiae deletion strains, locus YKL068W, active compounds read low 1 | S. cerevisiae deletion strains, locus YKL085W, strain MDH1 (second series), active compounds read low 1.01 | S. cerevisiae deletion strains, locus YKL085W, strain MDH1, active compounds read low 1.01 | S. cerevisiae deletion strains, locus YKL160W, strain elf1, active compounds read low 1.04 | S. cerevisiae deletion strains, locus YKL190W, strain CNB1, active compounds read low 1 | S. cerevisiae deletion strains, locus YKR001C, strain vps1, active compounds read low 1.02 | S. cerevisiae deletion strains, locus YKR026C, strain gcn3, active compounds read low 1.01 | S. cerevisiae deletion strains, locus YKR091W, strain srl3, active compounds read low 0.999 | S. cerevisiae deletion strains, locus YLL001W, strain dnm1, active compounds read low 1 | S. cerevisiae deletion strains, locus YLL026W, active compounds read low 0.997 | S. cerevisiae deletion strains, locus YLL041C, strain sdh2, active compounds read low 1.01 | S. cerevisiae deletion strains, locus YLR027C, strain aat2, active compounds read low 1.03 | S. cerevisiae deletion strains, locus YLR039C, strain RIC1, active compounds read low 1.01 | S. cerevisiae deletion strains, locus YLR058C, strain SHM2, active compounds read low 0.998 | S. cerevisiae deletion strains, locus YLR102C, strain apc9, active compounds read low 1.02 | S. cerevisiae deletion strains, locus YLR113W, strain HOG1, active compounds read low 0.937 | S. cerevisiae deletion strains, locus YLR221C, strain rsa3, active compounds read low 1 | S. cerevisiae deletion strains, locus YLR258W, strain gsy2, active compounds read low 1.03 | S. cerevisiae deletion strains, locus YLR262C, strain YPT6 (second series), active compounds read low 1.02 | S. cerevisiae deletion strains, locus YLR262C, strain YPT6, active compounds read low 1.04 | S. cerevisiae deletion strains, locus YLR268W, strain sec22, active compounds read low 1.02 | S. cerevisiae deletion strains, locus YLR320W, strain mms22, active compounds read low 1.01 | S. cerevisiae deletion strains, locus YLR330W, strain CHS5, active compounds read low 1.01 | S. cerevisiae deletion strains, locus YLR342W, strain FKS1 (second series), active compounds read low 0.987 | S. cerevisiae deletion strains, locus YLR342W, strain FKS1, active compounds read low 1.02 | S. cerevisiae deletion strains, locus YLR357W, strain rsc2, active compounds read low 1.07 | S. cerevisiae deletion strains, locus YLR370C, strain arc18, active compounds read low 1.01 | S. cerevisiae deletion strains, locus YLR371W, strain rom2, active compounds read low 1 | S. cerevisiae deletion strains, locus YLR384C, strain iki3, active compounds read low 1.02 | S. cerevisiae deletion strains, locus YLR418C, strain cdc73, active compounds read low 1.04 | S. cerevisiae deletion strains, locus YML016C, strain PPZ1, active compounds read low 1 | S. cerevisiae deletion strains, locus YML032C, strain rad52, active compounds read low 1.01 | S. cerevisiae deletion strains, locus YML120C, strain ndi1, active compounds read low 1 | S. cerevisiae deletion strains, locus YML124C, strain tub3, active compounds read low 1.01 | S. cerevisiae deletion strains, locus YMR058W, strain fet3, active compounds read low 1.01 | S. cerevisiae deletion strains, locus YMR078C, strain ctf18, active compounds read low 1.02 | S. cerevisiae deletion strains, locus YMR125W, strain sto1, active compounds read low 1.02 | S. cerevisiae deletion strains, locus YMR129W, active compounds read low 1.02 | S. cerevisiae deletion strains, locus YMR205C, strain PFK2, active compounds read low 1.03 | S. cerevisiae deletion strains, locus YMR223W, strain ubp8, active compounds read low 1.01 | S. cerevisiae deletion strains, locus YMR231W, strain pep5, active compounds read low 1.02 | S. cerevisiae deletion strains, locus YMR263W, strain SAP30, active compounds read low 1 | S. cerevisiae deletion strains, locus YMR307W, strain GAS1, active compounds read low 1.03 | S. cerevisiae deletion strains, locus YNL067W, strain RPL9B, active compounds read low 0.99 | S. cerevisiae deletion strains, locus YNL071W, strain lat1, active compounds read low 1.03 | S. cerevisiae deletion strains, locus YNL153C, strain GIM3, active compounds read low 0.973 | S. cerevisiae deletion strains, locus YNL183C, strain NPR1, active compounds read low 0.908 | S. cerevisiae deletion strains, locus YNL209W, strain ssb2, active compounds read low 1.01 | S. cerevisiae deletion strains, locus YNL233W, strain BNI4, active compounds read low 0.986 | S. cerevisiae deletion strains, locus YNL248C, strain rpa49, active compounds read low 1.02 | S. cerevisiae deletion strains, locus YNL250W, strain rad50, active compounds read low 1.01 | S. cerevisiae deletion strains, locus YNL271C, strain bni1, active compounds read low 1.02 | S. cerevisiae deletion strains, locus YNL298W, strain CLA4, active compounds read low 1.03 | S. cerevisiae deletion strains, locus YNL307C, strain MCK1, active compounds read low 1.02 | S. cerevisiae deletion strains, locus YNL322C, strain KRE1 (second series), active compounds read low 1.01 | S. cerevisiae deletion strains, locus YNL322C, strain KRE1, active compounds read low 0.997 | S. cerevisiae deletion strains, locus YNR049C, strain mso1, active compounds read low 1.01 | S. cerevisiae deletion strains, locus YNR052C, strain pop2, active compounds read low 1.02 | S. cerevisiae deletion strains, locus YOL006C, strain TOP1, active compounds read low 0.96 | S. cerevisiae deletion strains, locus YOL012C, strain htz1 1.06 | S. cerevisiae deletion strains, locus YOL147C, strain pex11, active compounds read low 1.01 | S. cerevisiae deletion strains, locus YOR001W, strain rrp6, active compounds read low 0.986 | S. cerevisiae deletion strains, locus YOR061W, strain CKA2, active compounds read low 1.01 | S. cerevisiae deletion strains, locus YOR069W, strain VPS5, active compounds read low 1 | S. cerevisiae deletion strains, locus YOR070C, strain gyp1, active compounds read low 1.01 | S. cerevisiae deletion strains, locus YOR080W, strain dia2, active compounds read low 1.01 | S. cerevisiae deletion strains, locus YOR083W, strain WHI5, active compounds read low 0.99 | S. cerevisiae deletion strains, locus YOR106W, strain vam3, active compounds read low 1.04 | S. cerevisiae deletion strains, locus YOR136W, strain idh2, active compounds read low 1.02 | S. cerevisiae deletion strains, locus YOR144C, strain elg1, active compounds read low 1.01 | S. cerevisiae deletion strains, locus YOR184W, strain ser1, active compounds read low 1.02 | S. cerevisiae deletion strains, locus YOR231W, strain MKK1, active compounds read low 0.97 | S. cerevisiae deletion strains, locus YOR265W, strain rbl2, active compounds read low 1 | S. cerevisiae deletion strains, locus YOR270C, strain vph1, active compounds read low 1.02 | S. cerevisiae deletion strains, locus YOR290C, strain snf2, active compounds read low 1.04 | S. cerevisiae deletion strains, locus YOR316C, strain cot1, active compounds read low 1.02 | S. cerevisiae deletion strains, locus YPL051W, strain arl3, active compounds read low 1.02 | S. cerevisiae deletion strains, locus YPL078C, strain atp4, active compounds read low 1.02 | S. cerevisiae deletion strains, locus YPL106C, strain sse1, active compounds read low 1.04 | S. cerevisiae deletion strains, locus YPL240C, strain hsp82, active compounds read low 1.01 | S. cerevisiae deletion strains, locus YPL241C, strain CIN2, active compounds read low 1 | S. cerevisiae deletion strains, locus YPL256C, strain CLN2, active compounds read low 0.936 | S. cerevisiae deletion strains, locus YPR119W, strain clb2, active compounds read low 1.01 | S. cerevisiae deletion strains, locus YPR141C, strain kar3, active compounds read low 1.01 | S. cerevisiae deletion strains, locus YPR163C, strain tif3, active compounds read low 1.01 | S. cerevisiae deletion strains, locus YPR167C, strain met16, active compounds read low 1.02 | S. cerevisiae deletion strains, strain wtn01, active compounds read low 1.03 | S. cerevisiae strains, strain wild type, active compounds read low 0.995
